Records with an inconclusive call do not appear. Entries that show only a call come without a potency. Activity calls are given as the source filed them. Calls come from the whole dose curve; as a rule, active = well fitted inhibition curve with a large enough effect; inconclusive = small, poorly fitted or top-dose-only effect; inactive = no such curve, though single readings can be large or run the other way.
Potency is the fitted concentration of half-maximal effect.

The assay in a line: qHTS for Inhibitors of the Aldehyde Dehydrogenase Family (ALDH1A2, ALDH1A3, ALDH2, ALDH3A1) (AID 2061307). For potency: test system not described further here. Note: nearly all actives have a fitted effect of over 50% in size. The conditions noted are these: ALDH inhibition qHTS; series mostly up to 50.3 µM. (In qHTS, concentration-response curves come from the screen itself.)
For `Cc1ccc2c(c1)/C(=C\C(=O)c1cccs1)C(=O)N2`, the Potency result was “inactive”.
The value for `O=C(O)c1cccc(COc2cccc([N+](=O)[O-])c2)c1` was 269 nM (active); that for `COc1ccc(CN2CCN(C(=O)c3cc4c(s3)CCC4)CC2)cc1` was “inactive”.
The value for `O=C(Nc1ccnc(Cc2ccccc2)c1)c1ccc(-c2cccc([N+](=O)[O-])c2)o1` was 2010 nM (active).
With `Cc1ccccc1OCC(O)Cn1c(NCc2ccccc2)nc2c1c(=O)n(C)c(=O)n2C` (configuration not stated), the Potency entry is “inactive”.
The value for `CCc1ccc(CSc2nccn2-c2ccccc2)cc1` was “inactive”; that for `CC(Sc1nc2nn(C3COC3)cc2c(=O)n1-c1ccccc1)c1ccccn1` (configuration not stated) was “inactive”; that for `O=C(O)c1cc(-c2cccs2)nc2cc(Br)ccc12` was 10100 nM (active).
The value for `O=C(c1cccs1)c1no[n+]([O-])c1C(=O)c1cccs1` was 1590 nM (active); that for `O=C(O)c1csc(-n2[nH]c(-c3ccc(F)c(F)c3)cc2=O)n1` was “inactive”.
The value for `COc1ccc(-c2ccncc2)cc1OC` was “inactive”; that for `CC(C)c1ccc(-c2cc(-c3nn(-c4nc(C(=O)O)cs4)c(CC4CC4)c3Cc3ccc(S(N)(=O)=O)cc3)ccc2F)cc1` was 1120 nM (active).
On to `COc1cc2ccccc2cc1C(=O)NC(=S)Nc1cccc(C(=O)O)c1`, for which the Potency was 4490 nM (active).
The value for `CSc1cc2c(s1)c1cnn(Cc3cccc(N)c3)c(=O)c1n2C` was “inactive”.
The value for `Cc1ccc(N2CCN(C(=S)c3ccc(-c4ccccc4[N+](=O)[O-])o3)CC2)cc1` was 3570 nM (active).
For the compound `O=C(Nc1nc2ccc(Cl)cc2s1)c1cc(=O)c2ccccc2o1`, the Potency result was “inactive”.
The value for `Cc1cccn2c(=O)c(C(=O)NCc3cccc(F)c3)cnc12` was “inactive”.

Source of the values: PubChem BioAssay (NCATS).
